# Screening data as filed in PubChem BioAssay.
# CHO-K1 Ca PAM: M1 PAM counterscreen hit in parental CHO-K1 cells | ATP EC20, Fluo-8 calcium fluorescence; 0% at ATP EC20, 100% at ATP max | activation, % at 3 µM | 0.02% of 360,000 active | AID 602247;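 active = activation above the run cutoff, the mean activation of all test compounds plus 3 SD, cut at about 40% in these data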;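 also: peak over basal fluorescence ratio in a 140 s read after ATP addition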
# CHO-K1 Ca antag: M1 antagonist counterscreen hit in parental CHO-K1 cells | AID 602250 | 0.6% of 360,000 active | inhibition, % at 3 µM | ATP-induced calcium, Fluo-8 fluorescence;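 active = inhibition above a per-plate cutoff, the plate's mean sample inhibition plus 3 SD, cut at about 24% in these data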;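 also: 0% = DMSO plus EC80 ATP and 100% = DMSO alone without ATP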
# CHRM1 PAM: potentiates human M1 receptor response to acetylcholine. P11229. CHO-K1 hM1, Fluo-8 calcium fluorescence, ACh EC20; 0% = ACh EC20, 100% = maximal ACh. activation, % at 3 µM. 0.088% of 360,000 active. AID 588819; in the data active = activation above about 19%, passing the limit was not always enough
# Target sequence (P11229 whole entry, looked up): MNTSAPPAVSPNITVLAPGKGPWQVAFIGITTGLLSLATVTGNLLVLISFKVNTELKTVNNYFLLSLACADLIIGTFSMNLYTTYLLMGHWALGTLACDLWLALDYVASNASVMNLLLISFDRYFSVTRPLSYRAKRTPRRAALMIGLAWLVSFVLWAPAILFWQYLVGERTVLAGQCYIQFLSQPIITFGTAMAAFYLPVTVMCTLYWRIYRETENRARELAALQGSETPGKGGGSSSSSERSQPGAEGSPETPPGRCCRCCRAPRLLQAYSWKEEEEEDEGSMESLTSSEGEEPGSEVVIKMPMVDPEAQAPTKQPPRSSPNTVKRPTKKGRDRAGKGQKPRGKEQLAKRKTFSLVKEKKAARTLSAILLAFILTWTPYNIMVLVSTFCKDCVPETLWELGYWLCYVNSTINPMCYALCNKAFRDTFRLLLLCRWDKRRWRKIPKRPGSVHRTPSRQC
# M1 ag parental: M1 agonist counterscreen hit in parental CHO-K1 cells; Fluo-8 calcium fluorescence; scaled to maximal ATP response, vehicle zero; activation, % at 3 µM; 0.48% of 360,000 active; in the data active = activation above about 15%;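 also: untransfected CHO-K1 host cells lacking M1 receptor as counterscreen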
# CHRM1 agonist: activates human CHRM1 receptor | activation, % at 3 µM | 0.33% of 360,000 active | P11229 | CHO-K1 hM1, Fluo-8 calcium fluorescence, agonist mode; 0% DMSO, 100% acetylcholine EC100;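 active = activation above the run's mean compound activation plus 3 SD, cut at about 16% in these data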;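 also: peak over basal fluorescence ratio within a 140 s kinetic read after compound addition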
# M1 antag: blocks human M1 muscarinic receptor; P11229; CHO-K1 hM1, Fluo-8 calcium fluorescence, ACh EC80 antagonist; inhibition, % at 3 µM; 1.3% of 360,000 active;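 active = percent inhibition above its own plate's cutoff, namely the mean of that plate's compound wells plus 3 SD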;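 also: peak over basal fluorescence ratio during 140 s after agonist addition; 0% = ACh EC80 plus DMSO and 100% = DMSO alone without agonist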
# Numbers without * were called inactive; . = not tested or not shown. The list is not random: actives were taken first. Their share in the collection is about 2.3%.
SMILES,CHO-K1 Ca PAM,CHO-K1 Ca antag,CHRM1 PAM,M1 ag parental,CHRM1 agonist,M1 antag
CCN(CC)CCSc1nnc(Nc2ccccc2)n1-c1ccccc1,1,4,-36,0,-14,96*
CCOC(=O)c1ccccc1NC(=O)CSc1nc2[nH]ncc2c(=O)[nH]1,-20,8,-11,0,0,35*
Cc1ccc(Oc2ncnc(N)c2[N+](=O)[O-])cc1,9,-13,14,0,4,3
CCCCN1C[C@H](C)[C@@H](CC(=O)NC)C1=O,16,-2,10,0,-1,-12
CN(C)c1cc[n+](CC(=O)N2c3ccccc3Sc3ccccc32)cc1,-5,-19,-25,1,-8,100*
COc1ccc(CN2CCN(S(=O)(=O)c3ccc(NC(C)=O)cc3)CC2)cc1OC,7,-21,-1,4,-1,-2
Cc1ccc(CC(=O)Nc2ccc(S(=O)(=O)Nc3nccc(C)n3)cc2)cc1,5,-9,6,-1,0,-8
CCOC(=O)C1CCCN(C(c2ccccn2)c2c(C)[nH]c3ccccc23)C1 (stereo unspecified),20,5,-1,9,28*,-3
Cc1ccc(NC(=O)Nc2ccc(F)cc2)cc1Cl,-6,26*,-20,12,3,11
CCOC(=O)N(C)c1c(CC)nc2c(OCc3ccccc3)cccn12,5,-3,9,-1,-8,-14
COc1ccc([C@H]2CC(=O)C=C(c3ccc(OC)c(F)c3)C2)cc1,4,-1,6,1,-2,-5
CN(c1ccccc1)S(=O)(=O)c1cccc(NC(=O)CSc2nncs2)c1,-7,29*,-12,13,1,31
O=C(N/N=C1\CCCCc2ccccc21)c1ccccn1,-15,29*,8,0,-13,-4
Cc1onc(-c2ccccc2Cl)c1C(O)c1ccc(F)cc1 (stereo unspecified),5,-18,1,1,-7,-6
CCn1c(=O)c(C(=O)NNC(=O)c2cccc(Cl)c2)c(O)c2ccccc21,-3,3,-13,22*,21*,23
O=C1CCCN1c1ccc([N+](=O)[O-])cc1,-12,29*,6,0,0,-8
Fc1ccc(Cn2cnc3ccccc32)cc1,11,-2,6,1,0,-6
COc1ccc(S(=O)(=O)NCc2ccc(C(=O)NCCN(C)Cc3ccccc3)cc2)cc1,-9,8,-5,0,-10,-8
Cc1cc(C)c(S(=O)(=O)Nc2ccccc2-c2ccccc2)c(C)c1,44*,-22,-2,0,-15,-4
C[C@H](NC(=O)[C@@H]1CSC2c3ccccc3C(=O)N21)C(=O)NCc1c(F)cccc1Cl (stereo partly specified),13,-28,-2,7,-1,3
O=[N+]([O-])c1ccc(N2CCC(O)CC2)nc1,-16,29*,15,0,1,0
Nc1cc(S(=O)(=O)Nc2ccc(Cl)cc2)ccc1N1CCOCC1,-17,19,-14,12,6,39*
CC(=O)c1ccc(N2CCN(S(=O)(=O)c3ccc4c(c3)CC(C)N4C(C)=O)CC2)cc1 (stereo unspecified),3,24,-13,14,2,36*
CO/N=C/CC(=O)c1ccc([N+](=O)[O-])c(CS(=O)(=O)c2ccc(Cl)cc2)c1,8,-12,-3,1,-1,1
CC(C)C[C@H]1CN(CCCC[C@H]2CNC(=O)C(=O)N2CC2CCCCC2)C(=O)C(=O)N1Cc1ccccc1,20,-20,.,0,.,.
SMILES,CHO-K1 Ca PAM,CHO-K1 Ca antag,CHRM1 PAM,M1 ag parental,CHRM1 agonist,M1 antag
CCN(Cc1ccccc1)C(=O)c1cc(-c2ccc(OC)c(OC)c2)nc2ccccc12,-6,3,-12,5,-4,35*
CCOc1cc(C(=O)N2CCCC2)cc(OCC)c1OCC,-7,26*,-1,0,-1,-19
N#C/C(=N\Nc1cccc(Cl)c1)C(=O)c1ccccc1,-3,29*,-3,5,5,15
Cc1cc(Nc2ccccc2F)n2nc(C)nc2n1,-3,-1,13,0,1,-6
CC(=O)O/N=C1\C(=O)N(Cc2ccc(C)cc2)c2ccccc21,17,5,10,1,24*,-6
Cc1[nH]n(-c2nc(-c3ccccc3F)cc(=O)[nH]2)c(=O)c1CCO,3,-10,-1,1,-5,-4
O=C(CCc1c[nH]c2ccccc12)NC(Cc1c[nH]c2ccccc12)C(=O)O (stereo unspecified),20,-8,17,0,-2,-12
CC1(c2nc3ccccc3[nH]2)CCC(=O)N1Cc1cccs1 (stereo unspecified),9,9,3,0,-4,-6
C=C1C(=O)[C@]23C[C@H]1CC[C@H]2[C@]1(C)[C@@H](O)CC[C@@](C)(C(=O)O)[C@H]1C[C@@H]3O,-7,29*,2,0,-3,0
COc1ccc2[nH]c(=O)c(CN(Cc3cccs3)S(=O)(=O)c3c(C)ccc4nsnc34)cc2c1,-7,10,-14,5,1,45*
CCn1ccc(C(=O)Nc2ccc(Cl)cn2)n1,-7,20,-19,4,0,33*
C=CCN1C(=O)c2ccc(C(=O)NCC(=O)Nc3c(C)cc(C)cc3C)cc2C1=O,17,-6,7,1,-1,-8
c1ccc(C2[C@H]3CN(CC4CCCCC4)[C@H](c4ccccc4)C34CC2(c2cccnc2)C4)cc1 (stereo partly specified),-3,-2,-37,0,-13,74*
O=C(c1cc(COc2ccc(F)cc2Cl)on1)N1CCN(C2CCCCC2)C(=O)C1,-19,17,-14,21*,2,28*
CCOc1ccc(C2C(C#N)=C(N)Oc3cc(C)n(Cc4ccco4)c(=O)c32)cc1OC (stereo unspecified),-3,5,6,0,-1,-5
CCn1ccnc1CN1CCC(CO)(CCOc2ccccc2)CC1,-4,6,-9,0,-13,1
O=C(Nc1nc(-c2cc(F)ccc2F)cs1)c1cccc(N2C(=O)CCC2=O)c1,-22,32*,-7,4,-4,13
N#C/C(=C\c1cn(-c2ccccc2)nc1-c1cc2ccccc2o1)c1nc2ccccc2[nH]1,-2,4,-1,0,-4,7
Cn1cnnc1SCC(=O)Nc1ccc(N2CCCCC2)cc1,15,-23,9,0,-7,-4
O=C(NC12CC3CC(CC(C3)C1)C2)c1cncc(Br)c1,9,-2,3,-1,-9,2
